Results: PubChem BioAssay AID1159580 (chemical genetic matrix, 2015)
Out of some 5,500 compounds screened, about 2,000 (36%) were called active. Inconclusive results (about 18%) are left out. No stated cut-off is given here; in the data, active means normalized growth mostly below about 0.91 (no sharp cut-off); inconclusive means no clear call, values can overlap the other calls; inactive means mostly above about 0.92. The list shows a part of the results.

Assay: chemical genetic growth profiling, strain panel (AID 1159580);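 further: tested at 20 µM; growth read once vehicle control cultures reached saturation at 30 °C; 1 = growth at the plate median or of vehicle wells; lower values mean less growth of the strain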
Conditions: growth OD

Measured: normalized growth

COc1cc(NC(C)CCCN)c2ncccc2c1 (configuration not stated)
inactive: S. cerevisiae deletion strains, locus YJR075W, strain HOC1, hits give low values 1 | S. cerevisiae deletion strains, locus YKL009W, strain mrt4, hits give low values 1.02 | S. cerevisiae deletion strains, locus YKL068W, hits give low values 1.01 | S. cerevisiae deletion strains, locus YKL085W, strain MDH1 (second series), hits give low values 1 | S. cerevisiae deletion strains, locus YKL085W, strain MDH1, hits give low values 1 | S. cerevisiae deletion strains, locus YKL160W, strain elf1, hits give low values 0.942 | S. cerevisiae deletion strains, locus YKL190W, strain CNB1, hits give low values 1 | S. cerevisiae deletion strains, locus YKR001C, strain vps1, hits give low values 1.01 | S. cerevisiae deletion strains, locus YKR026C, strain gcn3, hits give low values 1.01 | S. cerevisiae deletion strains, locus YKR091W, strain srl3, hits give low values 0.999 | S. cerevisiae deletion strains, locus YLL001W, strain dnm1, hits give low values 0.965 | S. cerevisiae deletion strains, locus YLL026W, hits give low values 0.998 | S. cerevisiae deletion strains, locus YLL041C, strain sdh2, hits give low values 1 | S. cerevisiae deletion strains, locus YLR027C, strain aat2, hits give low values 0.997 | S. cerevisiae deletion strains, locus YLR039C, strain RIC1, hits give low values 1.03 | S. cerevisiae deletion strains, locus YLR058C, strain SHM2, hits give low values 1.01 | S. cerevisiae deletion strains, locus YLR102C, strain apc9, hits give low values 1.01 | S. cerevisiae deletion strains, locus YLR113W, strain HOG1, hits give low values 1.06 | S. cerevisiae deletion strains, locus YLR221C, strain rsa3, hits give low values 1.01 | S. cerevisiae deletion strains, locus YLR258W, strain gsy2, hits give low values 1.04 | S. cerevisiae deletion strains, locus YLR262C, strain YPT6 (second series), hits give low values 0.956 | S. cerevisiae deletion strains, locus YLR262C, strain YPT6, hits give low values 1.05 | S. cerevisiae deletion strains, locus YLR268W, strain sec22, hits give low values 1.02 | S. cerevisiae deletion strains, locus YLR320W, strain mms22, hits give low values 0.987 | S. cerevisiae deletion strains, locus YLR330W, strain CHS5, hits give low values 1 | S. cerevisiae deletion strains, locus YLR342W, strain FKS1 (second series), hits give low values 0.947 | S. cerevisiae deletion strains, locus YLR342W, strain FKS1, hits give low values 0.991 | S. cerevisiae deletion strains, locus YLR357W, strain rsc2, hits give low values 0.991 | S. cerevisiae deletion strains, locus YLR370C, strain arc18, hits give low values 1.02 | S. cerevisiae deletion strains, locus YLR371W, strain rom2, hits give low values 1.01 | S. cerevisiae deletion strains, locus YLR384C, strain iki3, hits give low values 1.02 | S. cerevisiae deletion strains, locus YLR418C, strain cdc73, hits give low values 0.988 | S. cerevisiae deletion strains, locus YML016C, strain PPZ1, hits give low values 1.01 | S. cerevisiae deletion strains, locus YML032C, strain rad52, hits give low values 1.01 | S. cerevisiae deletion strains, locus YML120C, strain ndi1, hits give low values 0.995 | S. cerevisiae deletion strains, locus YML124C, strain tub3, hits give low values 1.01 | S. cerevisiae deletion strains, locus YMR058W, strain fet3, hits give low values 0.999 | S. cerevisiae deletion strains, locus YMR078C, strain ctf18, hits give low values 0.997 | S. cerevisiae deletion strains, locus YMR125W, strain sto1, hits give low values 0.951 | S. cerevisiae deletion strains, locus YMR129W, hits give low values 1.01 | S. cerevisiae deletion strains, locus YMR205C, strain PFK2, hits give low values 0.962 | S. cerevisiae deletion strains, locus YMR223W, strain ubp8, hits give low values 0.991 | S. cerevisiae deletion strains, locus YMR231W, strain pep5, hits give low values 1.01 | S. cerevisiae deletion strains, locus YMR263W, strain SAP30, hits give low values 1 | S. cerevisiae deletion strains, locus YMR307W, strain GAS1, hits give low values 0.951 | S. cerevisiae deletion strains, locus YNL067W, strain RPL9B, hits give low values 1.01 | S. cerevisiae deletion strains, locus YNL071W, strain lat1, hits give low values 1.01 | S. cerevisiae deletion strains, locus YNL128W, strain TEP1, hits give low values 1 | S. cerevisiae deletion strains, locus YNL153C, strain GIM3, hits give low values 1.01 | S. cerevisiae deletion strains, locus YNL183C, strain NPR1, hits give low values 0.972 | S. cerevisiae deletion strains, locus YNL209W, strain ssb2, hits give low values 1 | S. cerevisiae deletion strains, locus YNL233W, strain BNI4, hits give low values 1 | S. cerevisiae deletion strains, locus YNL248C, strain rpa49, hits give low values 0.938 | S. cerevisiae deletion strains, locus YNL250W, strain rad50, hits give low values 1.02 | S. cerevisiae deletion strains, locus YNL271C, strain bni1, hits give low values 1.02 | S. cerevisiae deletion strains, locus YNL298W, strain CLA4, hits give low values 1.02 | S. cerevisiae deletion strains, locus YNL307C, strain MCK1, hits give low values 1 | S. cerevisiae deletion strains, locus YNL322C, strain KRE1 (second series), hits give low values 1 | S. cerevisiae deletion strains, locus YNL322C, strain KRE1, hits give low values 1 | S. cerevisiae deletion strains, locus YNR049C, strain mso1, hits give low values 1 | S. cerevisiae deletion strains, locus YNR052C, strain pop2, hits give low values 1.02 | S. cerevisiae deletion strains, locus YOL006C, strain TOP1, hits give low values 1.03 | S. cerevisiae deletion strains, locus YOL012C, strain htz1 1 | S. cerevisiae deletion strains, locus YOL147C, strain pex11, hits give low values 1.02 | S. cerevisiae deletion strains, locus YOR001W, strain rrp6, hits give low values 1.02 | S. cerevisiae deletion strains, locus YOR061W, strain CKA2, hits give low values 1 | S. cerevisiae deletion strains, locus YOR069W, strain VPS5, hits give low values 1.01 | S. cerevisiae deletion strains, locus YOR070C, strain gyp1, hits give low values 1.02 | S. cerevisiae deletion strains, locus YOR080W, strain dia2, hits give low values 1.01 | S. cerevisiae deletion strains, locus YOR083W, strain WHI5, hits give low values 0.958 | S. cerevisiae deletion strains, locus YOR106W, strain vam3, hits give low values 0.959 | S. cerevisiae deletion strains, locus YOR136W, strain idh2, hits give low values 1.01 | S. cerevisiae deletion strains, locus YOR144C, strain elg1, hits give low values 1.01 | S. cerevisiae deletion strains, locus YOR184W, strain ser1, hits give low values 1.04 | S. cerevisiae deletion strains, locus YOR231W, strain MKK1, hits give low values 1 | S. cerevisiae deletion strains, locus YOR265W, strain rbl2, hits give low values 1.02 | S. cerevisiae deletion strains, locus YOR270C, strain vph1, hits give low values 1.05 | S. cerevisiae deletion strains, locus YOR290C, strain snf2, hits give low values 0.997 | S. cerevisiae deletion strains, locus YOR316C, strain cot1, hits give low values 1.01 | S. cerevisiae deletion strains, locus YPL051W, strain arl3, hits give low values 0.982 | S. cerevisiae deletion strains, locus YPL055C, strain LGE1, hits give low values 1 | S. cerevisiae deletion strains, locus YPL078C, strain atp4, hits give low values 0.96 | S. cerevisiae deletion strains, locus YPL106C, strain sse1, hits give low values 1 | S. cerevisiae deletion strains, locus YPL240C, strain hsp82, hits give low values 1.01 | S. cerevisiae deletion strains, locus YPL241C, strain CIN2, hits give low values 1 | S. cerevisiae deletion strains, locus YPL256C, strain CLN2, hits give low values 1.07 | S. cerevisiae deletion strains, locus YPR119W, strain clb2, hits give low values 1.01 | S. cerevisiae deletion strains, locus YPR141C, strain kar3, hits give low values 1.01 | S. cerevisiae deletion strains, locus YPR163C, strain tif3, hits give low values 1.01 | S. cerevisiae deletion strains, locus YPR167C, strain met16, hits give low values 1.02 | S. cerevisiae deletion strains, strain wtn01, hits give low values 1.02 | S. cerevisiae strains, strain wild type, hits give low values 1
